DT40 TDP1 no CPT – qHTS for Inhibitors of human tyrosyl-DNA phosphodiesterase 1 (TDP1): qHTS in cells in absence of CPT. DT40 Tdp1-/- hTDP1 cells, no CPT, ATP luminescence, 48 h. Potency, µM (top dose mostly 46.2 µM), without a hit: top-dose activity change, negative = growth inhibition, hits mostly inhibitors. actives 15% (n = 420,000). AID 686978, 2013; also: potency is read from the fitted curve at half-maximal effect; nearly all actives have a fitted effect of over 55% in size
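A cellular qHTS used chicken DT40 cells lacking endogenous Tdp1 but carrying stably transfected human TDP1. Compounds were applied without camptothecin, and cell growth kinetics were judged by ATP-dependent luminescence after ≥48 hr.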
IL1B secr inh – qHTS for Inhibitors of Inflammasome Signaling: IL-1-beta AlphaLISA Primary Screen; THP-1 LPS/ATP IL-1B secretion, AlphaLISA, 16 h; active compounds read low; activity change, % at 57.5 µM; actives 4.7% (n = 360,000); AID 743279, 2014; in the data active = activity change below about -50%; inconclusive = mostly about -30% to -49%
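THP-1 cells pretreated 1 hr with compounds (up to 57.5 uM final), then stimulated with LPS (250 ng/mL final) plus ATP (1.25 mM final); secreted IL-1B measured by AlphaLISA after 16 hr, decreased signal indicating inhibition.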
HT1080 IDH1KD tx – qHTS for induction of synthetic lethality in tumor cells producing 2HG: qHTS for the HT-1080-IDH1KD cell line; actives 2% (n = 360,000); HT-1080 IDH1 knockdown viability, ATP luminescence, 48 h; Potency, µM (series often up to 46.1 µM), for the others: top-dose activity, negative = toxicity, usual class: cytotoxic; AID 686971, 2013;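 also: potency is read from the fitted curve at half-maximal effect; 0% = DMSO wells and -100% = cell-free medium wells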
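Cytotoxicity counter-line: IDH1KD HT-1080, 48 h, CellTiter-Glo. Curves classed by r2, magnitude and activity.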
TDP1 cell CPT – qHTS for Inhibitors of human tyrosyl-DNA phosphodiesterase 1 (TDP1): qHTS in cells in presence of CPT; chicken DT40 Tdp1-/-;hTDP1 cells + 20 nM CPT, ATP luminescence, 48 h; Potency, µM (highest dose often 46.2 µM), for inactives: at the top dose activity change, negative = growth inhibition, hits mostly inhibitors; actives 12% (n = 420,000); AID 686979, 2013; also: potency is read from the fitted curve at half-maximal effect; nearly all actives have a fitted effect of over 55% in size
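Chicken DT40 Tdp1-/- cells stably complemented with human TDP1 were seeded at 400 cells/well in medium containing 20 nM camptothecin, exposed to pin-transferred compounds, and grown at 37 °C for at least 48 hr. Viability was read as ATP luminescence.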
HT1080NT lethal – qHTS for induction of synthetic lethality in tumor cells producing 2HG: qHTS for the HT-1080-NT fibrosarcoma cell line. HT-1080-NT fibrosarcoma viability, CellTiter-Glo ATP luminescence, 48 h. Potency, µM (titrated, usually from 46.1 µM), inactives show at the highest dose activity, negative = less viability, most hits filed as cytotoxic. actives 1.6% (n = 360,000). AID 686970, 2013;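 also: NT is the 2HG producing partner of a matched IDH1 knockdown line; potency is read from the fitted curve at half-maximal effect; 0% = DMSO-treated cells and -100% = media-only wells without cells; nearly all actives have a fitted effect of over 55% in size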
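Luminescent CellTiter-Glo readout after 48 hours of compound exposure at 37 degrees C defined viability of HT-1080-NT cells. Activity was normalized to DMSO wells and cell-free media wells; concentration-response curves were fitted and assigned curve classes.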
The depositor's hits bear a star; ? = inconclusive; . = no result given. Most compounds without a hit are left out; they make up all but 19% or so of the library. Unless noted, calls follow the shape of the dose curve; as a rule, active = well fitted curve in the direction sought with a large enough effect; inconclusive = small, poorly fitted or top-dose-only effect, or another doubt; inactive = no such curve, though single readings can be large; an effect the other way counts as inactive or inconclusive. Unless noted, % is scaled to controls: 0 for no effect and ±100 for the full control effect.

SMILES | DT40 TDP1 no CPT | IL1B secr inh | HT1080 IDH1KD tx | TDP1 cell CPT | HT1080NT lethal
N#CC1=C(SCC(=O)NC23CC4CC(CC(C4)C2)C3)NC(=O)C(C#N)C12CCCCC2 (centres undefined) | 23µM* | ? | ? | 18µM* | ?
COc1ccc(-c2ccc(NS(=O)(=O)c3ccccc3)cc2)nn1 | 15µM* | . | . | ? | .
COc1ccc(S(=O)(=O)N2CCN(S(=O)(=O)c3ccc4c(c3)OCCO4)CC2)cc1C | -22% | -3 | 6% | -7% | 5%
CC(C)CCNC(=O)c1cc(-c2ccc(Br)s2)nc2ccccc12 | ? | . | . | 15µM* | .
Cc1ccccc1Nc1nn2c(=O)c3ccc(C(=O)NCc4cccs4)cc3nc2s1 | 13µM* | . | . | 16µM* | .
O=C(Nc1cc(S(=O)(=O)N2CCOCC2)ccc1Cl)c1cc2ccccc2o1 | ? | -75* | -9% | ? | 16%
Cc1ccccc1C(=O)OCC(=O)NCC1COc2ccccc2O1 (centres undefined) | 18µM* | 0 | 10% | ? | -3%
COc1ccc(-c2csc(=Nc3ccccc3)n2CCO)cc1 | ? | -24 | -23% | ? | -22%
CCc1ccc(C(=O)c2cn(CC(=O)Nc3ccc4c(c3)OCO4)c3ccc(CC)cc3c2=O)cc1 | ? | . | . | -4% | .
COc1ccc(N2CCN(C(=O)c3ccc(CNS(=O)(=O)c4cccc(OC)c4)cc3)CC2)cc1 | 23µM* | -84* | ? | 9.2µM* | -6%
CCN(CC(=O)NCc1cccs1)C(=O)COc1ccc(C(N)=O)cc1 | 14% | 7 | 1% | -6% | -3%
COc1ccc(-c2csc(-c3ccccc3)n2)c(OC)c1 | -8% | -4 | -12% | -3% | -6%
COc1ccc(CCNC(=O)c2cnn(-c3ccc(F)cc3)c2C2CCN(C(=O)OC(C)(C)C)CC2)c(OC)c1 | 13µM* | . | . | ? | .
O=C(CSc1ccccc1)Nc1nnc(COc2ccc(Cl)cc2)s1 | 26µM* | -26 | -10% | 8.2µM* | -1%
COc1cccc(N2CCN(C(=O)c3cnc4c(C)cccn4c3=O)CC2)c1 | -26% | . | . | 0% | .
CC(=O)c1ccc(NC(=O)Cn2ncc3c4ccccc4n(Cc4ccccc4)c3c2=O)cc1 | -16% | . | . | 4% | .
COc1cccc(-c2nnc3sc(C4CCCCC4)nn23)c1 | 21µM* | -93* | -6% | 18µM* | 1%
COc1ccccc1Nc1nc(-c2sc(NC(=O)c3ccccc3)nc2C)cs1 | ? | -21 | -20% | ? | -28%
CS(=O)(=O)N1CCc2cc(C(=O)Nc3ccc(C(F)(F)F)cc3)ccc21 | 8.2µM* | . | . | 9.2µM* | .
CC(C)Cc1ccc(C(C)C(=O)Nc2ccccc2O)cc1 (centres undefined) | 8.2µM* | -95* | 23µM* | 8.2µM* | 3.7µM*
CC1=CCC[C@H]2[C@H](C1)C(=O)C[C@@H](C)[C@]2(C)CC/C(=C/CO)CO | ? | -10 | 7% | ? | 8%
CCC(CC)C(=O)NCc1ccc(OC)cc1 | -13% | -1 | 2% | -28% | -1%
Cc1csc(=Nc2ccccc2)n1CCCN1CCCC1=O | -13% | 10 | 8% | 9% | 2%
CCCc1nn2c(=O)cc(COC(=O)c3ccc(NC(=O)CCc4ccccc4)cc3)nc2s1 | -15% | . | . | -2% | .

Screens: PubChem BioAssay, National Center for Advancing Translational Sciences (NCATS)
